Unmarked numbers belong to inactive results. No rule for the calls is given here.
Potency is read from the fitted curve at half-maximal effect.

The test system of the test is HIV-1 nucleocapsid protein NCp7 (binding to TG oligonucleotide). The test is described as follows: HIV Nucleocapsid (AID 346).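 Also: potency is for inhibitors that block NC binding and lower polarization.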 The settings on record: HIV-1 NC / fluorescein-TGTGTGTG probe, fluorescence polarization. In a few lines: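 Fluorescence polarization readout: labelled TG4xF oligo (10 nM) with 100 nM nucleocapsid protein, high-salt (250mM NaCl) Hepes pH 7.5 buffer containing zinc and fresh reducing agents. Compounds added by pin tool; incubation 1 hr, room temperature.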
A general note: Polarisation of emitted light reports the rotation of a fluorescent probe.
As to `N#CCCn1c(=O)c(-c2ccc(Cl)cc2)nc2cnc(OCc3ccccc3)nc21`, the Potency was more than 20 µM.
Next, `COc1ccc(C(=O)N2CCC3(CC2)CCN(c2cccc(-c4ccccc4)c2)CC3)cc1`: more than 20 µM; `O=c1c(-c2cc(F)cc(F)c2)nc2cnc(N3CCOCC3)nc2n1-c1ccccc1`: more than 4 µM.
Under `COCCn1c(=O)c(C)nc2cnc(Oc3ccc(OC)cc3)nc21` stands more than 20 µM; under `CN(C)c1ncc2nc(-c3ccc(Cl)cc3)c(=O)n(C[C@H]3CCCO3)c2n1`, more than 20 µM; under `Cc1cccc(CNc2nc(-c3cccnc3)nc3ccccc23)c1`, more than 20 µM.
Under `COc1ncc2nc(-c3ccccc3)c(=O)n(CCC#N)c2n1` stands more than 20 µM; under `Cc1cccc(CNc2cc(-c3ccc(N(C)C)cc3)ncn2)c1`, more than 20 µM.
On to `CC(=O)N1CCC2(CC1)CCN(C(=O)Nc1cccc(F)c1)CC2`, for which the Potency was more than 20 µM.
Next, `COc1ccccc1CNc1ncncc1-c1ccccc1CN(C)C`: more than 20 µM; `CN(Cc1ccco1)c1ncncc1-c1ccc2c(c1)OCO2`: more than 20 µM; `Cc1nc2cnc(Oc3cccc(Cl)c3)nc2n(C2CC2)c1=O`: more than 20 µM.
On to `O=c1c(-c2ccc(F)c(F)c2)nc2cncnc2n1Cc1ccc(F)cc1`, for which the Potency was more than 20 µM.
For the compound `O=S(=O)(c1ccccc1)N1CCC2(CCN(c3cccc(-c4ccccc4)c3)CC2)CC1`, the Potency is more than 20 µM.
Next, `COc1ccc(-n2c(=O)c(CCc3ccccc3)nc3cnc(N4CCOCC4)nc32)cc1`: more than 20 µM.
Next, `CN(C)c1ccc(-c2nc(N(C)C)c3ccccc3n2)cc1`: more than 20 µM; `CN1CC[C@@]2(CCCN(C(=O)c3cc(C(F)(F)F)cc(C(F)(F)F)c3)C2)C1`: more than 20 µM; `O=C(c1ccncc1)N1CCC[C@@]2(CCN(Cc3ccncc3)C2)C1`: more than 20 µM.
Under `COCCn1c(=O)cnc2cnc(N3CCN(C)CC3)nc21` stands more than 20 µM.
As for `O=S(=O)(c1ccccc1)N1CCC2(CC1)CN(c1ccccc1)C2`, the Potency was more than 20 µM.
Next, `O=C(Nc1ccccc1)N1CCCC2(CCN(C(=O)c3ccco3)CC2)C1`: more than 20 µM.
Take `CS(=O)(=O)Nc1cccc(-c2cncnc2NCc2ccccc2)c1`: the Potency is more than 20 µM.
Under `CN1CCN(c2ncc3nc(-c4ccc(F)cc4)c(=O)n(C4CC4)c3n2)CC1` stands more than 20 µM; under `CCNc1ncc2nc(-c3cn(C)c4ccccc34)c(=O)n(Cc3ccc(F)cc3)c2n1`, more than 20 µM; under `COc1ccc(CNc2ncnc3ccc(-c4ccccc4CN(C)C)cc23)c(OC)c1`, more than 20 µM.
Next, `CN(C)C(=O)c1ccc(-c2cncnc2Nc2ccc(F)cc2)cc1`: more than 20 µM.
On to `CN1CCCC2(CCN(S(=O)(=O)c3ccccc3)CC2)C1`, for which the Potency is more than 20 µM.
Next, `Cc1cccc(CNc2cc(-c3ccccc3CN(C)C)ncn2)c1`: more than 20 µM; `CN1CCN(c2ncnc3ccc(-c4ccoc4)cc23)CC1`: more than 20 µM; `Clc1ccccc1-c1nc(N2CCNCC2)c2ccccc2n1`: more than 20 µM.
In the case of `CN(C)c1ncc2nc(-c3cc(F)cc(F)c3)c(=O)n(Cc3cccs3)c2n1`, the Potency was more than 4 µM.
Next, `COc1ncc2nc(-c3cn(C)c4ccccc34)c(=O)n(-c3ccccc3)c2n1`: more than 20 µM; `CN1CCN(c2ncc3nc(-c4cccs4)c(=O)n(Cc4cccs4)c3n2)CC1`: more than 20 µM.
Under `CN1CCN(c2ncncc2-c2ccccc2C(F)(F)F)CC1` stands more than 20 µM; under `Cc1nc2cnc(OCc3ccccc3)nc2n(Cc2ccc(F)cc2)c1=O`, more than 20 µM.
Take `COc1cccc(Cn2c(=O)c(-c3cccs3)nc3cnc(OC)nc32)c1`: the Potency was more than 20 µM.
Under `COC(=O)N1CCC[C@@]2(CCN(c3ncccn3)C2)C1` stands more than 20 µM; under `COCC(=O)N1CCC2(CCCN(Cc3ccccc3OC)C2)CC1`, more than 20 µM.
Next, `CN1CCN(c2ccnc(-c3cccc(NS(C)(=O)=O)c3)n2)CC1`: more than 20 µM.
Under `Cn1c(=O)c(-c2cc(F)cc(F)c2)nc2cnc(N3CCNCC3)nc21` stands more than 20 µM.

Source of the values: PubChem BioAssay (NCATS).
